Experimental data from PubChem BioAssay (NCI).
About 83,000 compounds went through this panel and 20% of them were active in at least one assay; those are over-represented in the sample as a whole.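 Compound tested at a single concentration for 48 hours in 96-well plates; a percent growth value below 10 was scored as active.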 The source made the active and inactive calls.

Columns and labels:
Assay in all cases: NCI-60 one-dose screen, 48 h (100 = growth as untreated, 0 = no growth, -100 = all killed)
SR leukemia = conditions: 10 µM unless noted
RPMI-8226 leukemia = conditions: 10 µM unless noted
OVCAR-8 ovarian = conditions: 10 µM unless noted
OVCAR-5 ovarian = conditions: 10 µM unless noted
OVCAR-4 ovarian = conditions: 10 µM unless noted
SK-OV-3 ovarian = conditions: 10 µM unless noted
IGROV1 ovarian = conditions: 10 µM unless noted
OVCAR-3 ovarian = conditions: 10 µM unless noted
HS 578T breast = conditions: 10 µM
T-47D breast = conditions: 10 µM unless noted
BT-549 breast = conditions: 10 µM unless noted
MDA-MB-435 melanoma = conditions: 10 µM unless noted
SW-620 colon = conditions: 10 µM unless noted
MCF7 breast = conditions: 10 µM unless noted
HCT-116 colon = conditions: 10 µM unless noted
HCC-2998 colon = conditions: 10 µM unless noted
KM12 colon = conditions: 10 µM unless noted
NCI/ADR-RES ovarian = conditions: 10 µM unless noted

Measured: growth

Nc1nc(N)c2c(n1)NC(c1sc(Cl)nc1Cl)CC(c1ccc3c(c1)OCO3)=N2 (stereo not given)
inactive: SR leukemia 17.1% | RPMI-8226 leukemia 27.1% | OVCAR-8 ovarian 40.5% | OVCAR-5 ovarian 66.3% | OVCAR-4 ovarian 86% | SK-OV-3 ovarian 17.4% | IGROV1 ovarian 34.2% | OVCAR-3 ovarian 10.4% | HS 578T breast 10.8% | T-47D breast 39.1% | BT-549 breast 27.2% | SW-620 colon 13.2% | MCF7 breast 26.2% | HCT-116 colon 20.1% | HCC-2998 colon 61.2% | KM12 colon 34.2%
active: MDA-MB-435 melanoma -9.34%

Cc1ccc(N2C3c4ccccc4N(S(=O)(=O)c4ccc(C)cc4)C2c2ccccc2N3S(=O)(=O)c2ccc(C)cc2)cc1
inactive: SR leukemia 96% | RPMI-8226 leukemia 93.1% | OVCAR-8 ovarian 88.9% | OVCAR-5 ovarian 105% | OVCAR-4 ovarian 93.9% | SK-OV-3 ovarian 106% | IGROV1 ovarian 107% | OVCAR-3 ovarian 107% | HS 578T breast 99.5% | T-47D breast 93.2% | BT-549 breast 115% | MDA-MB-435 melanoma 99.9% | SW-620 colon 96.6% | MCF7 breast 88.5% | HCT-116 colon 121% | HCC-2998 colon 115%

COc1ccc(C2CC(c3cccc(Nc4ccnc5cc(Cl)ccc45)c3)=NN2c2ccccc2)cc1 (stereo not given)
inactive: SR leukemia 29.7% | RPMI-8226 leukemia 67.9% | OVCAR-8 ovarian 76.4% | OVCAR-5 ovarian 85.6% | OVCAR-4 ovarian 118% | SK-OV-3 ovarian 80.8% | IGROV1 ovarian 74.8% | OVCAR-3 ovarian 92.1% | HS 578T breast 78.3% | T-47D breast 50.8% | BT-549 breast 63% | SW-620 colon 36.8% | MCF7 breast 47.6% | HCT-116 colon 65.5% | HCC-2998 colon 54.1%
active: MDA-MB-435 melanoma -9.41%

COc1ccc(-c2nc3ccc(Cc4ccc5nc(-c6ccc(OC)cc6)[nH]c5c4)cc3[nH]2)cc1
inactive: SR leukemia 38.8% | RPMI-8226 leukemia 18.5% | OVCAR-8 ovarian 15.1% | OVCAR-5 ovarian 91.2% | OVCAR-4 ovarian 11.4% | SK-OV-3 ovarian 97.3% | HS 578T breast 73.1% | T-47D breast 20.8% | BT-549 breast 84.5% | MDA-MB-435 melanoma 35.3% | SW-620 colon 31.2% | HCT-116 colon 39.4% | HCC-2998 colon 35.8% | KM12 colon 49.1%
active: IGROV1 ovarian -16.9% | OVCAR-3 ovarian -21.9% | MCF7 breast -13.5%

C#CC[C@@H]1C[C@]2(C)[C@H]3CC[C@@H]4[C@H]5C(C(=C)C)CC[C@]5(C(=O)NCCCN5CCN(CCCN)CC5)CC[C@@]4(C)[C@]3(C)CC[C@H]2C(C)(C)[C@H]1OC(C)=O (stereo not given in full)
inactive: SK-OV-3 ovarian 108% | HS 578T breast 14.8% | NCI/ADR-RES ovarian 38.8% | BT-549 breast 75.6%
active: SR leukemia -13.6% | RPMI-8226 leukemia -48.5% | OVCAR-8 ovarian -6.54% | OVCAR-5 ovarian -61.3% | OVCAR-4 ovarian -42.3% | IGROV1 ovarian -46.7% | OVCAR-3 ovarian -83% | MDA-MB-435 melanoma -73.3% | SW-620 colon -79.4% | MCF7 breast -75.4% | HCT-116 colon -95.3% | HCC-2998 colon -23.5% | KM12 colon -74.6%

COc1cc(C2CC(c3cccc(Nc4ccnc5cc(Cl)ccc45)c3)=NN2c2ccc(Cl)cc2)cc(OC)c1OC (stereo not given)
active: MDA-MB-435 melanoma 8.15%
inactive: SR leukemia 55.9% | RPMI-8226 leukemia 47.8% | OVCAR-8 ovarian 55.2% | OVCAR-5 ovarian 80.2% | OVCAR-4 ovarian 115% | SK-OV-3 ovarian 92.2% | IGROV1 ovarian 39.7% | OVCAR-3 ovarian 83.3% | HS 578T breast 64.8% | T-47D breast 30.8% | BT-549 breast 81.7% | SW-620 colon 37.3% | MCF7 breast 54.8% | HCT-116 colon 53% | HCC-2998 colon 87.3% | KM12 colon 33.9%

COc1cc(C2CC(c3cccc(Nc4ccnc5cc(Cl)ccc45)c3)=NN2c2ccccc2)cc(OC)c1OC (stereo not given)
inactive: SR leukemia 52.7% | RPMI-8226 leukemia 53.1% | OVCAR-8 ovarian 69.6% | OVCAR-5 ovarian 99.8% | OVCAR-4 ovarian 124% | SK-OV-3 ovarian 101% | IGROV1 ovarian 76.4% | OVCAR-3 ovarian 90.6% | HS 578T breast 63.6% | T-47D breast 42.9% | BT-549 breast 88.6% | MDA-MB-435 melanoma 24.4% | SW-620 colon 37.8% | MCF7 breast 60.6% | HCT-116 colon 64.8% | HCC-2998 colon 91.8% | KM12 colon 40.7%

Cc1nc2ccc(Nc3nc(Cl)nc(N4CCOCC4)n3)cc2n1Cc1ccccc1
inactive: SR leukemia 18.5% | RPMI-8226 leukemia 74.4% | OVCAR-8 ovarian 44% | OVCAR-5 ovarian 104% | OVCAR-4 ovarian 126% | SK-OV-3 ovarian 93.7% | OVCAR-3 ovarian 98.4% | HS 578T breast 81.4% | T-47D breast 40.6% | BT-549 breast 83.7% | MDA-MB-435 melanoma 110% | SW-620 colon 70.4% | MCF7 breast 64.7% | HCT-116 colon 81.2%
active: IGROV1 ovarian -1.16% | HCC-2998 colon 0.667%

COc1ccc(C2CC(c3ccc(Nc4ccnc5cc(Cl)ccc45)cc3)=NN2c2ccccc2)cc1 (stereo not given)
inactive: SR leukemia 81% | RPMI-8226 leukemia 70.5% | OVCAR-8 ovarian 95.4% | OVCAR-5 ovarian 86.2% | OVCAR-4 ovarian 163% | SK-OV-3 ovarian 108% | IGROV1 ovarian 113% | OVCAR-3 ovarian 111% | HS 578T breast 105% | T-47D breast 92.9% | BT-549 breast 99.8% | MDA-MB-435 melanoma 80.3% | SW-620 colon 96.3% | MCF7 breast 81.9% | HCT-116 colon 72.4% | HCC-2998 colon 101% | KM12 colon 94.2%

Cc1nc2ccc(Nc3nc(N4CCOCC4)nc(N4CCN(C)CC4)n3)cc2n1Cc1ccccc1
inactive: SR leukemia 24.9% | RPMI-8226 leukemia 65.4% | OVCAR-8 ovarian 93.6% | OVCAR-5 ovarian 101% | OVCAR-4 ovarian 112% | SK-OV-3 ovarian 96.2% | IGROV1 ovarian 98.2% | OVCAR-3 ovarian 94.7% | HS 578T breast 69.3% | T-47D breast 91.9% | BT-549 breast 66.1% | SW-620 colon 96.9% | MCF7 breast 82.6% | HCT-116 colon 71.3% | HCC-2998 colon 96.3% | KM12 colon 93.2%

O=C(NNC(=S)Nc1ccccc1)c1ccc(Nc2ncnc3c2cnn3-c2cccc(Br)c2)cc1
inactive: SR leukemia 115% | RPMI-8226 leukemia 110% | OVCAR-8 ovarian 110% | OVCAR-5 ovarian 105% | OVCAR-4 ovarian 106% | SK-OV-3 ovarian 101% | IGROV1 ovarian 107% | OVCAR-3 ovarian 107% | HS 578T breast 105% | NCI/ADR-RES ovarian 105% | BT-549 breast 104% | SW-620 colon 104% | MCF7 breast 103% | HCT-116 colon 98.9% | HCC-2998 colon 104% | KM12 colon 107%

COc1cc(C2CC(c3ccc(Nc4ccnc5cc(Cl)ccc45)cc3)=NN2c2ccccc2)cc(OC)c1OC (stereo not given)
inactive: SR leukemia 24.8% | RPMI-8226 leukemia 49.7% | OVCAR-8 ovarian 81.2% | OVCAR-5 ovarian 86.4% | OVCAR-4 ovarian 123% | SK-OV-3 ovarian 90.3% | IGROV1 ovarian 106% | OVCAR-3 ovarian 86.7% | HS 578T breast 72.4% | T-47D breast 67.7% | BT-549 breast 82.3% | SW-620 colon 50.2% | MCF7 breast 48% | HCT-116 colon 54.9% | HCC-2998 colon 67.7% | KM12 colon 47.9%
active: MDA-MB-435 melanoma 6.36%

Cc1cc(C)cc(Nc2cc(C)nc3nc(C(F)(F)F)nn23)c1
active: OVCAR-3 ovarian 8.97% | MCF7 breast -11.7%
inactive: SR leukemia 29.6% | RPMI-8226 leukemia 40% | OVCAR-8 ovarian 17.5% | OVCAR-5 ovarian 63.3% | OVCAR-4 ovarian 37.3% | SK-OV-3 ovarian 47.8% | IGROV1 ovarian 21.6% | HS 578T breast 71.7% | T-47D breast 29.5% | BT-549 breast 49% | MDA-MB-435 melanoma 36.9% | SW-620 colon 35.2% | HCT-116 colon 19.2% | HCC-2998 colon 40.2% | KM12 colon 25.7%

Nc1n[nH]c2ccc([C@@H]3Nc4c(F)cc5[nH]ncc5c4[C@H]4C5CCC(C5)[C@@H]34)cc12 (stereo not given in full)
active: OVCAR-3 ovarian -16.7% | MDA-MB-435 melanoma -11.5% | HCT-116 colon 7.44%
inactive: SR leukemia 42.8% | RPMI-8226 leukemia 21.3% | OVCAR-8 ovarian 22% | OVCAR-5 ovarian 30.8% | OVCAR-4 ovarian 29.4% | SK-OV-3 ovarian 39.1% | IGROV1 ovarian 20.9% | HS 578T breast 20.9% | NCI/ADR-RES ovarian 13.8% | BT-549 breast 27% | MCF7 breast 18.5% | HCC-2998 colon 28.1% | KM12 colon 10.4%

Cc1cc(NC(=O)C2c3ccccc3C(=O)N(CC(C)C)C2c2cccs2)no1 (stereo not given)
active: SR leukemia 7.23% | RPMI-8226 leukemia 3.73% | OVCAR-8 ovarian 3.68% | OVCAR-4 ovarian -8.84% | OVCAR-3 ovarian -53.6% | BT-549 breast -4.46% | MDA-MB-435 melanoma -43.8% | SW-620 colon -57% | HCT-116 colon 0.136% | HCC-2998 colon -45.5%
inactive: OVCAR-5 ovarian 31.5% | SK-OV-3 ovarian 94.7% | IGROV1 ovarian 16.2% | HS 578T breast 67.7% | T-47D breast 23.9% | MCF7 breast 10.4% | KM12 colon 86.8%

CC(=O)N1N=C(c2ccc(C)cc2)CC1c1cn(-c2ccccc2)nc1-c1cccc(Nc2ccnc3cc(Cl)ccc23)c1 (stereo not given)
inactive: OVCAR-8 ovarian 46.4% | OVCAR-5 ovarian 133% | OVCAR-4 ovarian 120% | SK-OV-3 ovarian 114% | IGROV1 ovarian 48.9% | OVCAR-3 ovarian 84.7% | HS 578T breast 80.3% | T-47D breast 23.4% | BT-549 breast 87.3% | MDA-MB-435 melanoma 13.8% | SW-620 colon 27.2% | MCF7 breast 24.8% | HCC-2998 colon 102% | KM12 colon 72.5%
active: SR leukemia -4.15% | RPMI-8226 leukemia -11% | HCT-116 colon 6.87%

[O-]/[N+](=C\c1ccccc1)CC1(O)CCCCC1
inactive: SR leukemia 99.5% | RPMI-8226 leukemia 97.2% | OVCAR-8 ovarian 99.5% | OVCAR-5 ovarian 95.8% | OVCAR-4 ovarian 95.9% | SK-OV-3 ovarian 113% | IGROV1 ovarian 125% | OVCAR-3 ovarian 111% | HS 578T breast 98.2% | T-47D breast 106% | BT-549 breast 111% | MDA-MB-435 melanoma 100% | SW-620 colon 94.2% | MCF7 breast 92.7% | HCT-116 colon 117% | HCC-2998 colon 115% | KM12 colon 100%

CCn1c(CN2CCN(Cc3ccccc3)CC2)nc2cc(NC(=O)c3cccs3)ccc21
active: SR leukemia -9.71% | RPMI-8226 leukemia -27.6% | OVCAR-8 ovarian -61.8% | OVCAR-5 ovarian 4.74% | OVCAR-4 ovarian -51.2% | SK-OV-3 ovarian -95.1% | IGROV1 ovarian -83% | OVCAR-3 ovarian -94.5% | HS 578T breast -25.3% | T-47D breast -62.5% | BT-549 breast -30.9% | MDA-MB-435 melanoma -89% | SW-620 colon -82.8% | MCF7 breast -88.1% | HCT-116 colon 0.264% | HCC-2998 colon -88.9% | KM12 colon -93.5%
